# Reference: paper PMC11062922 (Nature Chemical Biology, 2023)
# Where two headings read alike, the source gives them in different places.
# Experiments:
# [1] = system: TNK1; details: read-out: apparent Kd, n = 1
# [2] = system: TTK; details: read-out: apparent Kd, n = 1
# [3] = compound concentrations:100 nM and 1000 nM (sheet 'Lestaurtinib' of Supplementary Table 1),run:Lestaurtinib_02496_R2,Plate:MR013
# [4] = compound concentrations:100 nM and 1000 nM (sheet 'Lestaurtinib' of Supplementary Table 1),run:Lestaurtinib_02566_R1,Plate:MR014
# [5] = compound concentrations:100 nM and 1000 nM (sheet 'Lestaurtinib' of Supplementary Table 1),run:Lestaurtinib_02566_R2,Plate:MR014
# [6] = compound concentrations:100 nM and 1000 nM (sheet 'Lestaurtinib' of Supplementary Table 1),run:Lestaurtinib_02566_R3,Plate:MR014
# [7] = compound concentrations:100 nM and 1000 nM (sheet 'Lestaurtinib' of Supplementary Table 1),run:Lestaurtinib_02572_R2,Plate:MR015
# [8] = compound concentrations:100 nM and 1000 nM (sheet 'Lestaurtinib' of Supplementary Table 1),run:Lestaurtinib_02577_R3,Plate:MR016
# [9] = compound concentrations:100 nM and 1000 nM (sheet 'Lestaurtinib' of Supplementary Table 1),run:Lestaurtinib_02606_R3,Plate:MR019
# [10] = compound concentrations:100 nM and 1000 nM (sheet 'Lestaurtinib' of Supplementary Table 1),run:Lestaurtinib_02624_R1,Plate:MR020
# [11] = compound concentrations:100 nM and 1000 nM (sheet 'Lestaurtinib' of Supplementary Table 1),run:Lestaurtinib_02624_R3,Plate:MR020
# [12] = compound concentrations:100 nM and 1000 nM (sheet 'Lestaurtinib' of Supplementary Table 1),run:Lestaurtinib_02724_R1,Plate:MR021
# [13] = compound concentrations:100 nM and 1000 nM (sheet 'Lestaurtinib' of Supplementary Table 1),run:Lestaurtinib_02748_R2,Plate:MR024
# [14] = compound concentrations:100 nM and 1000 nM (sheet 'Lestaurtinib' of Supplementary Table 1),run:Lestaurtinib_02752_R2,Plate:MR025
# [15] = compound concentrations:100 nM and 1000 nM (sheet 'Lestaurtinib' of Supplementary Table 1),run:Lestaurtinib_02765_R2,Plate:MR026
# [16] = compound concentrations:100 nM and 1000 nM (sheet 'Lestaurtinib' of Supplementary Table 1),run:Lestaurtinib_02765_R3,Plate:MR026
# [17] = compound concentrations:100 nM and 1000 nM (sheet 'Lestaurtinib' of Supplementary Table 1),run:Lestaurtinib_02768_R2,Plate:MR028
# [18] = compound concentrations:100 nM and 1000 nM (sheet 'Lestaurtinib' of Supplementary Table 1),run:Lestaurtinib_02795_R3,Plate:MR022
# [19] = compound concentrations:100 nM and 1000 nM (sheet 'Lestaurtinib' of Supplementary Table 1),run:Lestaurtinib_02802_R1,Plate:MR029
# [20] = compound concentrations:100 nM and 1000 nM (sheet 'Lestaurtinib' of Supplementary Table 1),run:Lestaurtinib_03260_R1,Plate:MR033
# [21] = compound concentrations:100 nM and 1000 nM (sheet 'Lestaurtinib' of Supplementary Table 1),run:Lestaurtinib_03260_R2,Plate:MR033
substance,measurement,setting,value
Lestaurtinib,potency estimated from few doses,"[1]; compound concentrations:100 nM and 1000 nM (sheet 'Lestaurtinib' of Supplementary Table 1),run:Lestaurtinib_02438_R3,Plate:MR008",71.3 nM
same,potency estimated from few doses,"[1]; compound concentrations:100 nM and 1000 nM (sheet 'Lestaurtinib' of Supplementary Table 1),run:Lestaurtinib_02443_R3,Plate:MR009",143 nM
same,potency estimated from few doses,"[1]; compound concentrations:100 nM and 1000 nM (sheet 'Lestaurtinib' of Supplementary Table 1),run:Lestaurtinib_02473_R2,Plate:MR010",98.6 nM
same,potency estimated from few doses,"[1]; compound concentrations:100 nM and 1000 nM (sheet 'Lestaurtinib' of Supplementary Table 1),run:Lestaurtinib_02482_R3,Plate:MR011",222 nM
same,potency estimated from few doses,"[1]; compound concentrations:100 nM and 1000 nM (sheet 'Lestaurtinib' of Supplementary Table 1),run:Lestaurtinib_02487_R3,Plate:MR012",81.8 nM
same,potency estimated from few doses,[1]; [3],95.2 nM
same,potency estimated from few doses,[1]; [4],250 nM
same,potency estimated from few doses,[1]; [5],221 nM
same,potency estimated from few doses,[1]; [6],208 nM
same,potency estimated from few doses,[1]; [7],53.4 nM
same,potency estimated from few doses,"[1]; compound concentrations:100 nM and 1000 nM (sheet 'Lestaurtinib' of Supplementary Table 1),run:Lestaurtinib_02577_R1,Plate:MR016",240 nM
same,potency estimated from few doses,[1]; [8],209 nM
same,potency estimated from few doses,"[1]; compound concentrations:100 nM and 1000 nM (sheet 'Lestaurtinib' of Supplementary Table 1),run:Lestaurtinib_02584_R3,Plate:MR017",220 nM
same,potency estimated from few doses,"[1]; compound concentrations:100 nM and 1000 nM (sheet 'Lestaurtinib' of Supplementary Table 1),run:Lestaurtinib_02606_R2,Plate:MR019",45.1 nM
same,potency estimated from few doses,[1]; [9],274 nM
same,potency estimated from few doses,[1]; [10],219 nM
same,potency estimated from few doses,[1]; [11],91.7 nM
same,potency estimated from few doses,[1]; [12],256 nM
same,potency estimated from few doses,"[1]; compound concentrations:100 nM and 1000 nM (sheet 'Lestaurtinib' of Supplementary Table 1),run:Lestaurtinib_02724_R3,Plate:MR021",60 nM
same,potency estimated from few doses,[1]; [13],97 nM
same,potency estimated from few doses,"[1]; compound concentrations:100 nM and 1000 nM (sheet 'Lestaurtinib' of Supplementary Table 1),run:Lestaurtinib_02752_R1,Plate:MR025",245 nM
same,potency estimated from few doses,[1]; [14],209 nM
same,potency estimated from few doses,"[1]; compound concentrations:100 nM and 1000 nM (sheet 'Lestaurtinib' of Supplementary Table 1),run:Lestaurtinib_02752_R3,Plate:MR025",208 nM
same,potency estimated from few doses,"[1]; compound concentrations:100 nM and 1000 nM (sheet 'Lestaurtinib' of Supplementary Table 1),run:Lestaurtinib_02765_R1,Plate:MR026",352 nM
same,potency estimated from few doses,[1]; [15],275 nM
same,potency estimated from few doses,[1]; [16],357 nM
same,potency estimated from few doses,"[1]; compound concentrations:100 nM and 1000 nM (sheet 'Lestaurtinib' of Supplementary Table 1),run:Lestaurtinib_02766_R2,Plate:MR027",20.7 nM
same,potency estimated from few doses,"[1]; compound concentrations:100 nM and 1000 nM (sheet 'Lestaurtinib' of Supplementary Table 1),run:Lestaurtinib_02766_R3,Plate:MR027",55.7 nM
same,potency estimated from few doses,[1]; [17],79.2 nM
same,potency estimated from few doses,"[1]; compound concentrations:100 nM and 1000 nM (sheet 'Lestaurtinib' of Supplementary Table 1),run:Lestaurtinib_02768_R3,Plate:MR028",115 nM
same,potency estimated from few doses,[1]; [18],213 nM
same,potency estimated from few doses,[1]; [19],81.9 nM
same,potency estimated from few doses,"[1]; compound concentrations:100 nM and 1000 nM (sheet 'Lestaurtinib' of Supplementary Table 1),run:Lestaurtinib_03172_R2,Plate:MR031",211 nM
same,potency estimated from few doses,"[1]; compound concentrations:100 nM and 1000 nM (sheet 'Lestaurtinib' of Supplementary Table 1),run:Lestaurtinib_03172_R3,Plate:MR031",85.4 nM
same,potency estimated from few doses,"[1]; compound concentrations:100 nM and 1000 nM (sheet 'Lestaurtinib' of Supplementary Table 1),run:Lestaurtinib_03252_R1,Plate:MR032",243 nM
same,potency estimated from few doses,[1]; [20],279 nM
same,potency estimated from few doses,[1]; [21],258 nM
same,potency estimated from few doses,"[2]; compound concentrations:100 nM and 1000 nM (sheet 'Lestaurtinib' of Supplementary Table 1),run:Lestaurtinib_02339_R1,Plate:MR001",1930 nM
same,potency estimated from few doses,"[2]; compound concentrations:100 nM and 1000 nM (sheet 'Lestaurtinib' of Supplementary Table 1),run:Lestaurtinib_02339_R2,Plate:MR001",812 nM
same,potency estimated from few doses,"[2]; compound concentrations:100 nM and 1000 nM (sheet 'Lestaurtinib' of Supplementary Table 1),run:Lestaurtinib_02364_R2,Plate:MR002",1820 nM
same,potency estimated from few doses,"[2]; compound concentrations:100 nM and 1000 nM (sheet 'Lestaurtinib' of Supplementary Table 1),run:Lestaurtinib_02364_R3,Plate:MR002",1130 nM
same,potency estimated from few doses,"[2]; compound concentrations:100 nM and 1000 nM (sheet 'Lestaurtinib' of Supplementary Table 1),run:Lestaurtinib_02367_R1,Plate:MR003",172 nM
same,potency estimated from few doses,"[2]; compound concentrations:100 nM and 1000 nM (sheet 'Lestaurtinib' of Supplementary Table 1),run:Lestaurtinib_02367_R2,Plate:MR003",2190 nM
same,potency estimated from few doses,"[2]; compound concentrations:100 nM and 1000 nM (sheet 'Lestaurtinib' of Supplementary Table 1),run:Lestaurtinib_02422_R1,Plate:MR006",786 nM
same,potency estimated from few doses,"[2]; compound concentrations:100 nM and 1000 nM (sheet 'Lestaurtinib' of Supplementary Table 1),run:Lestaurtinib_02422_R2,Plate:MR006",1690 nM
same,potency estimated from few doses,"[2]; compound concentrations:100 nM and 1000 nM (sheet 'Lestaurtinib' of Supplementary Table 1),run:Lestaurtinib_02422_R3,Plate:MR006",1630 nM
same,potency estimated from few doses,"[2]; compound concentrations:100 nM and 1000 nM (sheet 'Lestaurtinib' of Supplementary Table 1),run:Lestaurtinib_02437_R1,Plate:MR007",94.9 nM
same,potency estimated from few doses,"[2]; compound concentrations:100 nM and 1000 nM (sheet 'Lestaurtinib' of Supplementary Table 1),run:Lestaurtinib_02437_R3,Plate:MR007",1430 nM
same,potency estimated from few doses,"[2]; compound concentrations:100 nM and 1000 nM (sheet 'Lestaurtinib' of Supplementary Table 1),run:Lestaurtinib_02438_R1,Plate:MR008",800 nM
same,potency estimated from few doses,"[2]; compound concentrations:100 nM and 1000 nM (sheet 'Lestaurtinib' of Supplementary Table 1),run:Lestaurtinib_02438_R2,Plate:MR008",1970 nM
same,potency estimated from few doses,"[2]; compound concentrations:100 nM and 1000 nM (sheet 'Lestaurtinib' of Supplementary Table 1),run:Lestaurtinib_02443_R1,Plate:MR009",1400 nM
same,potency estimated from few doses,"[2]; compound concentrations:100 nM and 1000 nM (sheet 'Lestaurtinib' of Supplementary Table 1),run:Lestaurtinib_02473_R1,Plate:MR010",950 nM
same,potency estimated from few doses,"[2]; compound concentrations:100 nM and 1000 nM (sheet 'Lestaurtinib' of Supplementary Table 1),run:Lestaurtinib_02496_R1,Plate:MR013",1370 nM
same,potency estimated from few doses,[2]; [3],1410 nM
same,potency estimated from few doses,[2]; [4],936 nM
same,potency estimated from few doses,[2]; [5],821 nM
same,potency estimated from few doses,[2]; [6],717 nM
same,potency estimated from few doses,[2]; [7],1840 nM
same,potency estimated from few doses,"[2]; compound concentrations:100 nM and 1000 nM (sheet 'Lestaurtinib' of Supplementary Table 1),run:Lestaurtinib_02572_R3,Plate:MR015",1440 nM
same,potency estimated from few doses,[2]; [8],1700 nM
same,potency estimated from few doses,"[2]; compound concentrations:100 nM and 1000 nM (sheet 'Lestaurtinib' of Supplementary Table 1),run:Lestaurtinib_02601_R1,Plate:MR018",1370 nM
same,potency estimated from few doses,"[2]; compound concentrations:100 nM and 1000 nM (sheet 'Lestaurtinib' of Supplementary Table 1),run:Lestaurtinib_02601_R2,Plate:MR018",1620 nM
same,potency estimated from few doses,"[2]; compound concentrations:100 nM and 1000 nM (sheet 'Lestaurtinib' of Supplementary Table 1),run:Lestaurtinib_02601_R3,Plate:MR018",1610 nM
same,potency estimated from few doses,[2]; [9],1510 nM
same,potency estimated from few doses,[2]; [10],1430 nM
same,potency estimated from few doses,"[2]; compound concentrations:100 nM and 1000 nM (sheet 'Lestaurtinib' of Supplementary Table 1),run:Lestaurtinib_02624_R2,Plate:MR020",1760 nM
same,potency estimated from few doses,[2]; [11],1430 nM
same,potency estimated from few doses,[2]; [12],1210 nM
same,potency estimated from few doses,"[2]; compound concentrations:100 nM and 1000 nM (sheet 'Lestaurtinib' of Supplementary Table 1),run:Lestaurtinib_02741_R1,Plate:MR023",1340 nM
same,potency estimated from few doses,"[2]; compound concentrations:100 nM and 1000 nM (sheet 'Lestaurtinib' of Supplementary Table 1),run:Lestaurtinib_02741_R2,Plate:MR023",998 nM
same,potency estimated from few doses,[2]; [13],1150 nM
same,potency estimated from few doses,"[2]; compound concentrations:100 nM and 1000 nM (sheet 'Lestaurtinib' of Supplementary Table 1),run:Lestaurtinib_02748_R3,Plate:MR024",1440 nM
same,potency estimated from few doses,[2]; [14],1240 nM
same,potency estimated from few doses,[2]; [15],1440 nM
same,potency estimated from few doses,[2]; [16],907 nM
same,potency estimated from few doses,"[2]; compound concentrations:100 nM and 1000 nM (sheet 'Lestaurtinib' of Supplementary Table 1),run:Lestaurtinib_02768_R1,Plate:MR028",2150 nM
same,potency estimated from few doses,[2]; [17],2240 nM
same,potency estimated from few doses,"[2]; compound concentrations:100 nM and 1000 nM (sheet 'Lestaurtinib' of Supplementary Table 1),run:Lestaurtinib_02795_R1,Plate:MR022",1410 nM
same,potency estimated from few doses,[2]; [18],750 nM
same,potency estimated from few doses,[2]; [19],996 nM
same,potency estimated from few doses,"[2]; compound concentrations:100 nM and 1000 nM (sheet 'Lestaurtinib' of Supplementary Table 1),run:Lestaurtinib_02802_R2,Plate:MR029",924 nM
same,potency estimated from few doses,"[2]; compound concentrations:100 nM and 1000 nM (sheet 'Lestaurtinib' of Supplementary Table 1),run:Lestaurtinib_02802_R3,Plate:MR029",1410 nM
same,potency estimated from few doses,"[2]; compound concentrations:100 nM and 1000 nM (sheet 'Lestaurtinib' of Supplementary Table 1),run:Lestaurtinib_02896_R3,Plate:MR030",953 nM
same,potency estimated from few doses,"[2]; compound concentrations:100 nM and 1000 nM (sheet 'Lestaurtinib' of Supplementary Table 1),run:Lestaurtinib_03252_R2,Plate:MR032",1310 nM
same,potency estimated from few doses,[2]; [20],896 nM
same,potency estimated from few doses,[2]; [21],1540 nM
same,potency estimated from few doses,"[2]; compound concentrations:100 nM and 1000 nM (sheet 'Lestaurtinib' of Supplementary Table 1),run:Lestaurtinib_03260_R3,Plate:MR033",806 nM
